Screens from PubChem BioAssay.
M1 PAM: positive allosteric modulators of human M1 muscarinic receptor. P11229. CHO-K1 hM1, Fluo-8 calcium fluorescence, ACh EC20; 0% = ACh EC20, 100% = maximal ACh. activation, % at 3 µM. 0.088% of 360,000 active; in the data active means activation above about 19%, passing the limit was not always enough
Target sequence (P11229 whole entry, looked up): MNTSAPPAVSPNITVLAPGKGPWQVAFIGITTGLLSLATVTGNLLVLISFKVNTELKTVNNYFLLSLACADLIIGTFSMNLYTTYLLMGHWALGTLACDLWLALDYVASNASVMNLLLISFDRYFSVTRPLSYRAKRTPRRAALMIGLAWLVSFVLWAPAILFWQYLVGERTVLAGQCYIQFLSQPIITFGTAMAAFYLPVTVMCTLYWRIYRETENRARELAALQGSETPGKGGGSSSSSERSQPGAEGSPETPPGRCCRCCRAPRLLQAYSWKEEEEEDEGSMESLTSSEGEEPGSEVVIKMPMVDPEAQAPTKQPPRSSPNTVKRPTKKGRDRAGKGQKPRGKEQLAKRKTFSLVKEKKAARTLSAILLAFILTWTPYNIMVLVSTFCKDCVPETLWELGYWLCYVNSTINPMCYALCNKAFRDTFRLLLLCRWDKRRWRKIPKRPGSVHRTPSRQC
CHO-K1 Ca antag: counter-screen for M1 antagonists: effect in parental CHO-K1 cells | inhibition, % at 3 µM | ATP-induced calcium, Fluo-8 fluorescence | 0.6% of 360,000 active;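 active means inhibition above a per-plate cutoff, the plate's mean sample inhibition plus 3 SD, cut at about 24% in these data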;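 further: 0% = DMSO plus EC80 ATP and 100% = DMSO alone without ATP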
M1 PAM parental: counter-screen for M1 PAMs: effect in parental CHO-K1 cells; ATP EC20, Fluo-8 calcium fluorescence; 0% at ATP EC20, 100% at ATP max; activation, % at 3 µM; 0.02% of 360,000 active;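 active means activation above the run cutoff, the mean activation of all test compounds plus 3 SD, cut at about 40% in these data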;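 further: peak over basal fluorescence ratio in a 140 s read after ATP addition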
M1 antag: antagonists of human M1 muscarinic receptor | P11229 | CHO-K1 hM1, Fluo-8 calcium fluorescence, ACh EC80 antagonist | inhibition, % at 3 µM | 1.3% of 360,000 active | AID 588852;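 active means percent inhibition above its own plate's cutoff, namely the mean of that plate's compound wells plus 3 SD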;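 further: peak over basal fluorescence ratio during 140 s after agonist addition; 0% = ACh EC80 plus DMSO and 100% = DMSO alone without agonist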
M1 ag parental: counter-screen for M1 agonists: effect in parental CHO-K1 cells; Fluo-8 calcium fluorescence; scaled to maximal ATP response, vehicle zero; 0.48% of 360,000 active; activation, % at 3 µM; AID 602248; in the data active means activation above about 15%;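 further: untransfected CHO-K1 host cells lacking M1 receptor as counterscreen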
CHRM1 agonist: agonists of human M1 muscarinic receptor; activation, % at 3 µM; 0.33% of 360,000 active; AID 588814; P11229; CHO-K1 hM1, Fluo-8 calcium fluorescence, agonist mode; 0% DMSO, 100% acetylcholine EC100;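 active means activation above the run's mean compound activation plus 3 SD, cut at about 16% in these data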;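 further: peak over basal fluorescence ratio within a 140 s kinetic read after compound addition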
* hit, by the source's call; . = no result given; ! = not confirmed by another sample. The list is not random: actives were taken first. Their share in the collection is about 2.3%.

SMILES	M1 PAM	CHO-K1 Ca antag	M1 PAM parental	M1 antag	M1 ag parental	CHRM1 agonist
Cc1ccc(S(=O)(=O)/N=C(/Nc2cccc(O)c2)c2ccccc2)cc1	8	-20	13	-15	2	0
COc1cccc(NC(=S)NC(=O)Cc2ccc(Cl)cc2)c1	8	6	23	7	23*	37*
NC(=O)c1ccsc1NC(=O)COC(=O)CSc1ccc(Cl)cc1	-19	24*	-15	25	9	-1
O=C(NC1CCCC1)C(c1ccccc1)N(Cc1ccccc1)C(=O)c1csnn1 (stereo not drawn)	5	-16	10	-13	1	-3
Cc1ccc(S(=O)(=O)N(C)C[C@@H]2OCc3cnnn3CCCC(=O)N([C@H](C)CO)C[C@@H]2C)cc1	8	3	9	-13	2	-5
Cc1cc(NC(=O)COC(=O)C2CC(=O)N(c3ccc(C)c(Cl)c3)C2)no1 (stereo not drawn)	1	-9	4	0	3	-4
Cc1cccc(C(=O)NNC(=S)NC(=O)c2cccs2)c1	-20	20	-12	18	85*	84*
CC(=O)Nc1cc(-c2ccc(C(=O)N3CCOCC3)cc2)cn2c(-c3ccc(S(C)(=O)=O)cc3)cnc12	-4	12	-10	3	0	-1
COc1cccc(OC)c1C(=O)Nc1ccccc1C(=O)N1CCCCCC1	6	-4	1	-5	1	-4
CC(C)Cc1ccc(C(C)NC(=O)c2ccc(=O)[nH]c2)cc1 (stereo not drawn)	1	4	-8	11	15*	12
CC(C#N)N1CCN(S(=O)(=O)c2ccc3c(c2)CCC3)CC1 (stereo not drawn)	3	-7	8	-2	0	-6
Cc1ccccc1OCCCCc1c(C)n[nH]c1C	-13	15	-4	29*	9	-2
N#C/C(=N\Nc1ccc(Cl)cc1)C(=O)c1ccsc1	0	24*	-3	12	13	5
CN(CC#CC(O)(c1ccccc1)c1ccccc1)C(C)(C)C	-25	-5	9	100*	0	-9
Cc1ccc(/C=C2\SC(=S)N(CCC(=O)N3CCCCC3)C2=O)cc1	2	-10	0	2	0	-3
CSc1ccc(N2C(=O)NC3(CCCCC3)C2=O)cc1	7	6	14	-10	1	-4
CCOC(=O)C1(Cc2ccccc2)CCCN(Cc2cccc(C(C)=O)c2)C1 (stereo not drawn)	4	1	5	3	16*	-5
Cn1c(NCc2cccnc2)nc2cc(-c3ccc(C(=O)N4CCOCC4)cc3)sc2c1=O	17	10	-8	-9	1	2
Cc1cc2c(sc3ccccc32)c(C)n1	11	-8	-3	-8	0	-4
O=C1c2cccc3cccc(c23)C(=O)N1CC1CCN(CC(O)COc2ccc3ccccc3c2)CC1 (stereo not drawn)	-16	-2	11	47*	11	1
CCCCC1(Cc2ccc([N+](=O)[O-])cc2)C(=O)N(c2ccccc2)N(c2ccccc2)C1=O	-9	18	6	36*	3	-2
COc1ccccc1N/C(N)=N/c1nc(C)cc(C)n1	1	-10	24	-10	2	-5
C[C@@H]1OC(C2CCCCC2)N(C)[C@H]2C[C@H]3c4[nH]c5ccccc5c4CCN3C[C@@H]12 (stereo partly drawn)	-17	24*	-8	23	0	-11
Cc1ccnc2nc(C(=O)OCCOc3cccc(Br)c3)nn12	23*	26*	-5	-20	0	3
Nc1ccn(C(C=O)CC(C=O)CO)c(=O)n1 (stereo not drawn)	1	-2	3	-3	0	-3
SMILES	M1 PAM	CHO-K1 Ca antag	M1 PAM parental	M1 antag	M1 ag parental	CHRM1 agonist
CC1=C(C(=O)N(C)C)CC(CC(=O)NCCCCc2ccccc2)C(=O)N1CCCN1CCCC1=O (stereo not drawn)	27*	-19	20	-23	1	5
CS(=O)(=O)c1ccc(C(=O)Nc2ccc(N3CCCC3)cc2)c(Cl)c1	8	-3	0	0	0	-12
COc1ccc(/C=C/CN2CCCC(CO)(Cc3cccc(Cl)c3)C2)cc1 (stereo not drawn)	-7	-4	9	19	28*	2
O=C(c1ccc(OC2CCN(C/C=C/c3ccc(F)cc3)CC2)cc1)N1CCCC1	-21	-6	12	55*	3	-4
O=C1c2ccccc2C(=O)N1CC(O)CNc1ccc(Br)cc1 (stereo not drawn)	-3	12	-8	6	0	-4
CCN(CC)S(=O)(=O)c1cc(NC(=O)C2CCN(c3ncnc4sc(C)c(C)c34)CC2)ccc1Cl	-13	-8	10	36*	2	-3
N#Cc1ccc(C23CC4(C2)[C@H](CN(P(=O)(c2ccccc2)c2ccccc2)[C@@H]4c2ccccc2)C3c2ccc(Cl)nc2)cc1 (stereo partly drawn)	-8	-10	-6	15	0	-4
Cc1cc(Nc2ccccc2F)n2nc(C)nc2n1	13	-1	-3	-6	0	1
COc1ccccc1C(=O)NC(CCSC)C(=O)NNC(=O)c1ccncc1 (stereo not drawn)	5	-1	5	-5	0	-4
COC(=O)C1CN(Cc2ccccc2)C(=O)C1=O (stereo not drawn)	20	-10	13	-31	0	2
O=S(=O)(c1ccccc1)N(CC1CO1)c1ccccc1 (stereo not drawn)	10	-9	29	-4	16*	-4
O=C(Nc1ccccc1)C(Cc1cccs1)c1nn[nH]n1 (stereo not drawn)	6	-2	7	-9	0	-3
Cc1sc2ncnc(Nc3ccccc3)c2c1C	-2	-1	-1	-4	-1	-7
Cc1ccc2c(c1)sc(-c1ccc(N(C)C)cc1)[n+]2C	-3	8	-14	-1	0	-12
O=Cc1cc([N+](=O)[O-])ccc1N1CCN(Cc2ccc3c(c2)OCO3)CC1	-30	-10	-7	35*	10	-6
COc1ccc(C(CNC(=O)c2cccc(S(=O)(=O)N3CCCC3)c2)N2CCCC2)cc1 (stereo not drawn)	-7	-10	2	7	0	-7
Cc1c(O)cnc2nn(-c3ccccc3)c(=N)n12	6	7	-5	0	0	-2
O=C(Nc1cccc(N2C(=O)C3CCCCC3C2=O)c1)c1ccccc1 (stereo not drawn)	-2	-2	2	4	4	-1
Nc1ccc(C(=O)OCc2nc3ccccc3s2)cc1	6	-12	-3	-5	1	-5
O=C(CN1C(=O)CSc2ccc(S(=O)(=O)N3CCOCC3)cc21)NCCCN1CCOCC1	4	-1	-8	-1	0	-3
COc1ccc(C(C(=O)NCC2CCCO2)N(C(=O)CNC(=O)c2cccs2)c2ccccc2)cc1OC (stereo not drawn)	-9	24*	-16	15	0	-4
COc1ccc(CNC(=O)CCC(=O)n2ncc3cc(C)ccc32)cc1	12	24*	-7	-14	0	-6
NC(=O)c1ccc(N2CCN(S(=O)(=O)c3cccs3)CC2)c([N+](=O)[O-])c1	-14	23	-8	35*	17*	3
